The source of these data is ChEMBL document CHEMBL4888484, “Replenishing the malaria drug discovery pipeline: Screening and hit evaluation of the MMV Hit Generation Library 1 (HGL1) against asexual blood stage Plasmodium falciparum ,using a nano luciferase reporter read-out” (2022).

Screen size: about 150,000 compounds; about 540 (0.36%) showed an effect of 50% or more. Many of the other results were omitted from the sample, so strong results are more common in it than they were.

The assay has as its system Plasmodium falciparum. In words: Primary screen in NF54 nanoGlo assay, in single point, at 2uM, 72h; a lower Z score goes with more inhibition. It counts as functional, Erythrocyte. The conditions noted are these: timepoint 72 hour.
By % Inhibition is commonly meant the change of the read-out against control, counted positive when it falls. As for `O=C(NCCCn1ccnc1)[C@@H]1Cc2c(ccc3ccccc23)O1`, the “% Inhibition” value was 4% and the Z score worked out at -0.47.

Consider `O=C(N[C@@H](CN1CCCC1)c1ccccc1)N1CCC(c2ccn[nH]2)CC1`, for which the “% Inhibition” value was 50% and the Z score is -8.21.

On to `CCC(=O)NC1=NN2C(=NC(c3ccc(Cl)cc3)=C[C@H]2c2ccc(F)cc2)N1`, for which the “% Inhibition” value was found to be 5% and the Z score is given as -0.64.

For `NC(=NCCOc1ncc(Cl)cc1Cl)N1CCOCC1`, the “% Inhibition” value is recorded as -11% and the Z score was 1.79.

As for `O[C@@H](CNc1ncnc2sccc12)c1ccc(Cl)c(F)c1`, the “% Inhibition” value is reported as 28% and the Z score is given as -3.21.

For the molecule `CN(C)c1nc(N)cc(-c2cccc3cccnc23)n1`, the “% Inhibition” value came out at 57% and the Z score was -7.96.

Take `O=C(C1CCC(C2CC2)N1)N1CCC2(CCc3ccccc3C2=O)CC1` (configuration not stated): the “% Inhibition” value was 1% and the Z score stood at -0.19.

In the case of `CCc1ccc(NC(=O)[C@H](C)N2CCC(NS(=O)(=O)c3cccs3)CC2)cc1`, the “% Inhibition” value is 76% and the Z score is listed as -7.11.

With `CCC1=C(c2ccc(C)cc2)S(=O)(=O)N=C1N1CCC(C(=O)NC2CCC(C)CC2)CC1` (configuration not stated), the “% Inhibition” value was -12% and the Z score is listed as 1.49.

`COCCN1C(=O)c2ccc(C(=O)NCc3ccncc3)cc2C1=O`: the “% Inhibition” value is recorded as -3% and the Z score turned out to be 0.39.

Consider `CCN(C(=O)COc1cccc(C)c1)[C@H](c1ccc(C)cc1)c1c[nH]c2ccccc12`, for which the “% Inhibition” value is 6% and the Z score came to -0.77.

As for `O=S(=O)(c1cccnc1)N1CC[C@H](Oc2ccncc2Cl)C1`, the “% Inhibition” value was -6% and the Z score is listed as 1.14.

Take `O=c1[nH]nc(Cn2ccnc2)n1Cc1ccc(Cl)cc1Cl`: the “% Inhibition” value is 0% and the Z score was determined as -0.08.

As for `CCn1cc(-c2nc(-c3ccccc3C)no2)c(=O)c2cc(F)c(N3CCCCC3)cc21`, the “% Inhibition” value stood at 51% and the Z score is listed as -3.9.

Regarding `COc1ccccc1C(=O)C(=O)NC1CC(C)(C)NC(C)(C)C1`, the “% Inhibition” value is given as -6% and the Z score came out at 0.73.

Consider `Cc1cc(-c2cncc(CN3CCC(C(N)=O)CC3)c2)ccc1F`, for which the “% Inhibition” value was -2% and the Z score is 0.18.

With `CCN(CC)CCN(CC)C(=O)c1cccc(-c2ccc(C)nc2N)c1`, the “% Inhibition” value is given as -7% and the Z score is recorded as 0.71.

Turning to `O=C(Nc1ccc(Cl)c(N2CCCS2(=O)=O)c1)NC1CCOCC1`, the “% Inhibition” value is recorded as -13% and the Z score was determined as 1.52.

Turning to `Cc1ccc(S(=O)(=O)c2cn(CC(=O)Nc3ccc(C)c(C)c3)c3nc(C)ccc3c2=O)cc1`, the “% Inhibition” value came out at -12% and the Z score is 1.24.

`Cc1cc(C(=O)Cn2cc(Cl)c(=O)[nH]c2=O)c(Cl)cc1F`: the “% Inhibition” value stood at -1% and the Z score was 0.1.

For `O=C(O)C1(NCc2cc(-c3ccc(Cl)cc3)no2)CCCC1`, the “% Inhibition” value was 11% and the Z score is -1.27.

`CC(C)NC(=O)CN(C)CC(=O)Nc1cc(C2CCCC2)nn1-c1ccccc1`: the “% Inhibition” value is reported as 1% and the Z score was -0.16.

Turning to `CN1C(=O)CC[C@@]12CCN(C(=O)Nc1ccc3c(c1)OCCO3)C2`, the “% Inhibition” value is reported as -5% and the Z score is listed as 0.78.

As to `NC(=O)CO[C@H]1CCOC[C@H]1NC(=O)c1ccc(Oc2ccccc2)o1`, the “% Inhibition” value was 4% and the Z score is listed as -0.64.

In the case of `O=C(N1CCCN(C2CCC2)CC1)C1(c2ccccc2)CCOCC1`, the “% Inhibition” value is -14% and the Z score is recorded as 2.36.

For `Cn1cc(Br)c2nc[nH]c(=O)c21`, the “% Inhibition” value is -14% and the Z score is reported as 1.39.

As for `CN1CCN(C[C@@]2(Cc3ccccc3)CCOC2)CC1`, the “% Inhibition” value came out at -3% and the Z score was 0.56.

On to `COc1ccc(CCNc2nc(-c3ccc(OC)cc3)c3c(N)n(-c4ccc(OC)cc4)nc3n2)cc1`, for which the “% Inhibition” value was -13% and the Z score amounted to 2.28.

On to `CC(C)CNC(=O)c1[nH]cnc1C(=O)N1CCC(Cc2ccccc2)CC1`, for which the “% Inhibition” value is listed as 31% and the Z score was found to be -3.65.

On to `CNc1nc(N2C[C@H]3CC[C@@H](C2)N(C)C3=O)nc2c1CCC2`, for which the “% Inhibition” value is given as 6% and the Z score is recorded as -0.76.

`Cn1ccc(NS(=O)(=O)c2cccc3c2N=S=N3)n1`: the “% Inhibition” value is recorded as -1% and the Z score is 0.06.

With `C[n+]1ccc(-c2ncc(-c3ccccc3)o2)c2ccccc21`, the “% Inhibition” value was 75% and the Z score was -5.73.

`CN1CCO[C@@H](CNc2ncnc3c2cnn3-c2ccccc2F)C1`: the “% Inhibition” value amounted to -1% and the Z score is on record as 0.08.

With `Cc1cc(C)nc(NCCC[C@H]2CCCCO2)n1`, the “% Inhibition” value is 54% and the Z score was 0.94.

As for `O=C(c1ccc2c(c1)CCC2)N1CC(O)C1`, the “% Inhibition” value was determined as 0% and the Z score is recorded as 0.

Consider `CC(=O)NC[C@H]1CN(c2ccnc(C(C)(C)C)n2)CCO1`, for which the “% Inhibition” value is reported as -12% and the Z score is listed as 1.4.

For the molecule `O=C(Nc1cccnc1)c1cccc(Oc2cccc(C(F)(F)F)c2)c1`, the “% Inhibition” value was found to be -13% and the Z score is listed as 1.85.

Turning to `CN(Cc1cccc(N(C)C)c1)Cc1csc(-c2ccoc2)n1`, the “% Inhibition” value came to -5% and the Z score was 0.54.

`COc1ccc(NC(=O)CN2C(=O)[C@H]3CCCC3=Nc3ccccc32)cc1`: the “% Inhibition” value is 1% and the Z score was found to be -0.17.

With `Cc1ccccc1NC(=O)CN1CCN(Cc2ccccc2)S1(=O)=O`, the “% Inhibition” value was -18% and the Z score is 1.6.

In the case of `Cn1cc(N2C[C@@H](C(=O)NCC=Cc3cccnc3)CCC2=O)cn1`, the “% Inhibition” value is on record as -4% and the Z score is 0.63.

In the case of `Cc1ccc(S(=O)(=O)N2CCC([C@H](NC(=O)c3ccccc3)C(=O)N3CCCC3)CC2)cc1`, the “% Inhibition” value was -14% and the Z score was 1.34.

On to `COc1ccccc1-c1nnc2c3ccc(Cl)cc3nc(N3CCN(C(=O)c4ccc(C)cc4)CC3)n12`, for which the “% Inhibition” value was -13% and the Z score was 1.38.

Take `CCc1ccccc1Nc1c2c(nc3ccccc13)CCCC2`: the “% Inhibition” value is on record as 9% and the Z score is recorded as -1.19.

Turning to `CC(C)[C@H](NC(=O)Nc1cc(Cl)ccc1Cl)c1ncc[nH]1`, the “% Inhibition” value was -5% and the Z score is 0.62.

Turning to `COc1ccc2c(c1)[n+](CC(=O)c1ccc(-c3ccc(Br)cc3)cc1)c(CO)n2C`, the “% Inhibition” value is 70% and the Z score is reported as -5.57.

For `COc1ccccc1CNC(=O)c1cc(C)nc2c(-c3ccc(C)cc3)cccc12`, the “% Inhibition” value is on record as 12% and the Z score is -1.38.

Consider `Cc1cc(Nc2ccc(C)c(Cl)c2)c2cccc(C)c2n1`, for which the “% Inhibition” value is given as 23% and the Z score is on record as -2.05.

`CN(Cc1ccsc1)C(=O)c1cc2ccccc2[nH]1`: the “% Inhibition” value is on record as 58% and the Z score was -6.32.

For `COCCN1CC[C@H](CN(C)c2ccncn2)C1`, the “% Inhibition” value is on record as 1% and the Z score is listed as -0.2.

Turning to `O=C(Cn1cc(S(=O)(=O)N2CCOCC2)ccc1=O)Nc1ccc(F)cc1Cl`, the “% Inhibition” value is reported as 4% and the Z score was found to be -0.76.

As to `CCOc1cccc(-c2ccc3nc(-c4cccc(OC)c4)c(CCC(=O)NC4CC4)n3c2)c1`, the “% Inhibition” value is given as 4% and the Z score came out at -0.75.

On to `COc1ccccc1Oc1cn[nH]c1-c1ccc(OCc2ccccc2C)cc1O`, for which the “% Inhibition” value is recorded as -7% and the Z score worked out at 0.65.

Turning to `COCC(=O)N[C@H]1CO[C@H]2[C@@H]1OC[C@@H]2Nc1nccc(-c2cccc(C#N)c2)n1`, the “% Inhibition” value came out at 50% and the Z score was -0.95.

Regarding `COc1cc(C)c2[nH]c3c(c(=O)c2c1)CN(CC(=O)Nc1ccc2c(c1)OCO2)CC3`, the “% Inhibition” value is reported as 44% and the Z score turned out to be -0.61.

In the case of `COc1ccc([C@@H]2C=C(c3ccc(Cl)cc3)N=C3NC(NC(=O)c4ccccc4OC)=NN32)cc1`, the “% Inhibition” value was determined as 96% and the Z score is listed as -8.52.
